The panel holds about 83,000 compounds, 20% with a hit somewhere; the sample as a whole holds those more often.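 The test compound was applied at a single concentration to cells in 96-well plates for 48 hours, and percent growth was recorded.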 Activity calls are given as the source filed them. How the source made its calls: active means growth percent below 10; inactive means the rest.
Each compound was assayed on DU-145 prostate (assay: NCI-60 one-dose screen, 48 h (100 = growth as untreated, 0 = no growth, -100 = all killed)). Settings: 10 µM unless noted.

Structure (SMILES) | growth
Cc1ccc(-c2onc3c(=O)[nH]nc(-c4ccccc4)c23)cc1 | 19.4% (inactive)
O=C1CSC(=S)N1CCc1ccc(O)cc1 | 33.5% (inactive)
CNC(=O)c1cc(Oc2ccc(NC(=O)Nc3ccc(Cl)c(OC(F)(F)F)c3)c(F)c2)ccn1 | 56.7% (inactive)
N#C/C(=C\c1ccc(-c2ccc(Cl)c(Cl)c2)o1)c1nc(-c2ccco2)cs1 | 114% (inactive)
O=S(=O)(Nc1ccc(OC(F)F)cc1)c1ccc(-c2cnc(C3CC3)o2)cc1 | 90.5% (inactive)
O=C1Nc2cc(-c3ccc(O)cc3)ccc2/C1=C/c1ccc[nH]1 | 1.75% (active)
CON1C(=O)CC[C@]2(C)[C@H]3CC[C@@H]4C([C@@]5(C)CCC(=O)O5)CC[C@@]4(C)[C@]3(C)CC[C@H]2C1(C)C (some centres undefined) | 107% (inactive)
Cn1cc(C(=O)c2nc(-c3c[nH]c4ccc(Br)cc34)no2)c2cc(F)ccc21 | 106% (inactive)
COc1ccc(-n2nc(C)c3c(Nc4ccc(NC(=O)Nc5cccc(C(F)(F)F)c5)cc4)ncnc32)cc1 | 18.2% (inactive)
CC(C)C1=C[C@@]23CC[C@@H]4[C@](C)(CCC[C@@]4(C)C(=O)N4CCCNCC4)[C@H]2C[C@@H]1[C@H]1C(=O)CCC(=O)[C@H]13 | 114% (inactive)
C#CCOc1ccc2ncnc(N3CCC(NC(=O)CCl)CC3)c2c1 | 72.8% [8.25 µM] (inactive)
Cc1ccc(NC(=O)/C=C/c2ccccc2)c(C(N)=O)c1 | -8.15% (active)
COc1ccc(/C=C\c2cc(OC)c(OC)c(OC)c2)cc1OC(=O)c1cccc(Cn2cc(CCOC(=O)[C@H](N)Cc3cn(C)c4ccccc34)nn2)c1 | -8.08% (active)
O=C1c2ccccc2C(=O)c2c1ccc1[nH]c(-c3cccs3)nc21 | 88.9% (inactive)
CN1CCN(Cc2ccc(NC(=O)c3cncc(C#Cc4cncn5ccnc45)c3)cc2C(F)(F)F)CC1 | 86.2% (inactive)
CC(C)(C)c1cc(/C=N\NC(=O)/C=C/C=C/c2ccc3c(c2)OCO3)c(O)c(C(C)(C)C)c1 | 56% (inactive)
CCCc1cc(=O)n2c(C(=O)Nc3ccc(F)cc3)c(C(=O)Nc3ccc(F)cc3)sc2n1 | 82.1% [30 µM] (inactive)
O=C(O)COc1ccc(Cl)cc1C1CCCCC1 | 110% (inactive)
NC(=O)c1cc(Br)ccc1NC(=O)/C=C/c1ccccc1 | -5.67% (active)
Cc1nn(-c2ccc(F)cc2)c2ncnc(Oc3ccc(NC(=O)Nc4ccc(Cl)c(C(F)(F)F)c4)cc3)c12 | 106% (inactive)

Structure (SMILES) | growth
CSc1nc(-c2cccc(NC(=O)CCl)c2)c(C#N)c(=O)n1C | 77.3% (inactive)
CCCCN(CCCC)CCCn1c(-c2ccccc2)ccc1-c1ccccc1 | 68.3% (inactive)
Cc1c(/C=C/[N+](=O)[O-])ccc2c1[nH]c1ccccc12 | 99.3% (inactive)
c1ccc(Cn2cc(-c3nc4ccccc4s3)c3cccnc32)cc1 | 102% (inactive)
O=C(N/N=C/c1c[nH]c2ccccc12)c1cc(-c2ccccc2)on1 | 100% (inactive)
CCCn1c(=O)[nH]c(N)c([C@H]2c3ccccc3Oc3[nH]c(=O)n(CCC)c(=O)c32)c1=O | 75.1% (inactive)
CC(=O)O[C@H]1[C@@H]2OC(=O)C(CSc3ccccc3)[C@@H]2C[C@H]2O[C@]2(C)CC/C=C(\C)CCC[C@@H]1C (some centres undefined) | 1.69% (active)
O=C1Nc2ccc(Br)cc2C12Oc1ccccc1C1CC(c3ccc(F)cc3)=NN12 (centres undefined) | 100% (inactive)
C=C1c2nc3ccccc3n2C=C(c2cccc(Cl)c2)N1Cc1ccc(OC)cc1 | 15.3% (inactive)
C#CC(F)(F)[C@]1(O)CC[C@H]2[C@@H]3CCC4=CC(=O)CCC4=C3[C@@H](c3ccc(C(C)=O)cc3)C[C@@]21C | 86.4% (inactive)
CC(=O)O[C@H]1CC[C@]2(C)[C@H]3CC=C4[C@@H]5CC(C)(C)CC[C@]5(C(=O)NCCNCCNCCN)CC[C@@]4(C)[C@]3(C)CC[C@H]2C1(C)C | 17% (inactive)
COc1ccc(-c2cc(NC(=O)Nc3ccc4ncsc4c3)no2)cc1 | 108% (inactive)
CCN(CC)c1ccc(-c2cc(-c3cc(OC)c(OC)c(OC)c3)nc(N3CCOCC3)c2C#N)cc1 | 38.8% (inactive)
CC1=CC(=NN=c2cc(C)n([O-])c(C)c2)C=C(C)[N+]1=O | 107% (inactive)
Cc1ccc2oc(=O)cc(C3c4ccc([nH]4)C(c4cc(=O)oc5ccc(C)cc45)c4ccc([nH]4)C(c4cc(=O)oc5ccc(C)cc45)c4ccc([nH]4)C(c4cc(=O)oc5ccc(C)cc45)c4ccc3[nH]4)c2c1 (centres undefined) | -46.3% (active)
COc1cc2c(cc1-c1c(C)noc1C)ncc1nc(C3CCOCC3)n([C@@H](C)COC(F)F)c12 | 73.1% (inactive)
Cc1[nH]c(-c2cc(N)ccc2Cl)c2c1C(=O)CCCC2 | 66.3% (inactive)
O=S(=O)(Nc1ccc(Br)c(Cl)c1)c1ccc(-c2cnc(C3CC3)o2)cc1 | 9.63% (active)
C=CC(=O)Nc1cccc(-c2nc(SC)nc(NCCN3CCOCC3)c2C#N)c1 | 94.7% (inactive)
